Bioassay records: PubChem, The Scripps Research Institute Molecular Screening Center
NCOA1 inh – inhibits human SRC1 coactivator; Q15788; HEK293 GAL4-SRC1 luciferase reporter, luminescence; inhibition, % at 3.6 µM; 360,000 tested, 0.12% active; AID 588354;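 active = inhibition above the campaign mean plus 3 SD, with each screening campaign given its own cutoff, cut at about 60% in these data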;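 note: 0% = DMSO treated cells and 100% = gossypol at 36 µM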
Target sequence (Q15788 whole entry, looked up, the tested form may be a part): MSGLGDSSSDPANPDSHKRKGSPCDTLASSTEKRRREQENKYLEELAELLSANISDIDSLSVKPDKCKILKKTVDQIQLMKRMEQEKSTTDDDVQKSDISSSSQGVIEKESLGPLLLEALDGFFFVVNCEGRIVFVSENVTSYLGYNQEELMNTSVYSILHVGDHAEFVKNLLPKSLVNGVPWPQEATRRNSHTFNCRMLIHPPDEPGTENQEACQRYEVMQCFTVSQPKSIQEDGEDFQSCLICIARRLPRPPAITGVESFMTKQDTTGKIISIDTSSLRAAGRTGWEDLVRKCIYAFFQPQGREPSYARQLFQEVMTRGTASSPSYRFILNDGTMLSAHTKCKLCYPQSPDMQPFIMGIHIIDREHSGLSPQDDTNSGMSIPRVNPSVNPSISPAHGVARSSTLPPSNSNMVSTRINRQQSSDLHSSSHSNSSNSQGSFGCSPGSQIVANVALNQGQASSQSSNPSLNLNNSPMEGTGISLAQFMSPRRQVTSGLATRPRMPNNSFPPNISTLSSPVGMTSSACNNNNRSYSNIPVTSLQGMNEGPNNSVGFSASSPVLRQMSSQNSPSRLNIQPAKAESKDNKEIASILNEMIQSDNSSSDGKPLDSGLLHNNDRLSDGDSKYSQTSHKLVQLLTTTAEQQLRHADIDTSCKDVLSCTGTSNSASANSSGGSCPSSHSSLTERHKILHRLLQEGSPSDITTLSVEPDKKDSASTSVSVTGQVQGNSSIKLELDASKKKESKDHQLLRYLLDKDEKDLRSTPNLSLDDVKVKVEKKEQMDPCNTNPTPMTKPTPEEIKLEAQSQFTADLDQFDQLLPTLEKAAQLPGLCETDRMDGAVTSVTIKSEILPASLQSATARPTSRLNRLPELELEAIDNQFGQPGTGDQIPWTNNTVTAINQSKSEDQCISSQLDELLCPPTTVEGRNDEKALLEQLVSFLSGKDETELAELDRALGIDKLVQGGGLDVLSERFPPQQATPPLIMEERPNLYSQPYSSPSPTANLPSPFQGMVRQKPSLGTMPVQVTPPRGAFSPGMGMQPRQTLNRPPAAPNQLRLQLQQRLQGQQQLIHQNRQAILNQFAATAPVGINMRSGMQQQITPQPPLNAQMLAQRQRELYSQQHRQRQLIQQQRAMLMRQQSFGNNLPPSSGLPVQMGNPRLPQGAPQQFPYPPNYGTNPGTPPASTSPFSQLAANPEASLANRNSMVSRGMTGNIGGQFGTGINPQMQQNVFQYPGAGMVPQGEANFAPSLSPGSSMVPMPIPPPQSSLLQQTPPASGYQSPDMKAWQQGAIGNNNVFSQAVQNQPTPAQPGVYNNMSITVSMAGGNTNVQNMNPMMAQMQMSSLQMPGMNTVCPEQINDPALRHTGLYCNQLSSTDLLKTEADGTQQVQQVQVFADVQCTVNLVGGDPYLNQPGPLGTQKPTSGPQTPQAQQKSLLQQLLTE
NCOA2 inhibitor – inhibits human steroid receptor coactivator 2; Q15596; HEK293 GAL4-SRC2 luciferase reporter, luminescence; inhibition, % at 9 µM; 370,000 tested, 0.17% active;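 active = inhibition above the mean inhibition of all tested compounds plus 3 SD, set per campaign, cut at about 52% in these data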;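 note: 0% = DMSO treated cells and 100% = cells given Gossypol at 36 µM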
SRC3 inh – human NCOA3 inhibition; Q9Y6Q9; HEK293 GAL4-SRC3 luciferase reporter, luminescence; inhibition, % at 3.6 µM; 360,000 tested, 0.17% active; AID 588352;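 active = inhibition above a per-campaign cutoff, the mean of all compounds plus 3 SD, cut at about 60% in these data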;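 note: 0% = DMSO-treated cells and 100% = gossypol-treated cells at 36 µM; higher means less SRC3-driven luciferase light from the GAL4 reporter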
COUP-TFII inh – NR2F2 (human) inhibition, primary screen. P24468. HEK293T NGFI-A luciferase reporter, luminescence. inhibition, % at 8.6 µM. 370,000 tested, 0.7% active. AID 686940;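 active = inhibition above a per-plate cutoff, mean inhibition of test wells between control levels plus 3 SD, cut at about 38% in these data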;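 note: cells cotransfected with COUP-TFII expression vector driving the NGFI-A reporter; 0% = median of COUP-TF2 test wells and 100% = reporter-only cells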
NR5A2 inv ag – inverse agonists of human LRH-1 (NR5A2); O00482; HEK293T StAR-luciferase reporter, LRH-1 transfected, 24 h; inhibition, % at 3.6 µM; 360,000 tested, 0.13% active; AID 602396;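 active = inhibition above the mean inhibition of all tested compounds plus 3 SD, cut at about 73% in these data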;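 note: 0% = DMSO wells and 100% = reporter-only cells lacking LRH-1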
VP16 Luc counter – counter-screen for COUP-TFII antagonists: inhibitors of VP16. shares compounds with COUP-TFII inh. HEK293 Gal4-VP16 luciferase reporter, luminescence. inhibition, % at 8.5 µM. 2,500 tested, 25% active; in the data active = inhibition above about 13%
NR2F2 inh conf – COUP-TFII (NR2F2) inhibition, confirmation assay; inhibition, % at 8.5 µM; 2,500 tested, 45% active; HEK293 NGFI-A luciferase reporter, luminescence; AID 687008; shares compounds with COUP-TFII inh;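 active = mean inhibition over three repeats above a set limit taken from the earlier primary screen, cut at about 38% in these data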;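 note: 100% = cells given the luciferase reporter alone without the COUP-TF2 vector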
* = called active by the depositor; x = no result given. Most compounds without a hit are left out; they make up all but 0.83% or so of the library.

SMILES	NCOA1 inh	NCOA2 inhibitor	SRC3 inh	COUP-TFII inh	NR5A2 inv ag	VP16 Luc counter	NR2F2 inh conf
COc1cccc(CCN2CCC(CNS(=O)(=O)c3cc(-c4cc(C)no4)ccc3OC)CC2)c1	-8.5	13.5	26.7	37.4*	6.4	-10.9	7.8
CCCCN(C)c1nc(C)nc2c1nnn2Cc1ccccc1	x	6.7	x	5.5	x	x	x
Cc1csc(NC(=O)CCc2c(C)nc3cc(-c4ccc(Cl)cc4)nn3c2C)n1	4.8	66.4*	-0.2	48.7*	9.0	-15.3	36.5
COc1ccc(NS(=O)(=O)c2ccc(OC)c(N(C)S(=O)(=O)c3ccc(Cl)cc3)c2)cc1	-3.7	33.9	25.6	57.1*	40.5	-6.6	21.4
O=C(NNC1CC(=O)N(c2cccc(Cl)c2)C1=O)c1cccs1 (stereo unspecified)	-12.9	-5.4	-9.1	-6.9	-37.1	x	x
CCc1c(C)nc2ncnn2c1NCCc1ccc(Cl)cc1	-6.6	33.4	32.6	46.8*	26.9	0.8	18.3
Cc1ccc2nc(-c3ccc(NC(=O)CSc4nnc(Cc5cccs5)n4C)cc3)sc2c1	x	-8.6	x	-3.4	x	x	x
CCc1ccc(C(=O)Nc2ccc(OC)c(S(=O)(=O)N3CCCCC3)c2)cc1	9.7	30.4	19.8	57.8*	22.6	-2.4	33.9
CC(NC(=O)c1cc(COc2ccc3ncccc3c2)on1)c1ccc(F)cc1 (stereo unspecified)	9.6	21.1	28.4	69.1*	39.7	-0.3	57.9*
Cc1nc(CN(C)C(=O)c2cc(COc3ccc4ncccc4c3)on2)cs1	11.9	29.1	30.3	57.7*	36.4	-0.2	51.6*
O=C(N/N=C/c1ccccc1C(=O)O)c1ccc(COc2cccc3cccnc23)cc1	-1.1	-10.3	-7.7	7.3	12.8	x	x
CCNC(=O)OCCC12CC3CC(CC(C3)C1)C2	-8.3	-21.6	11.1	-1.5	-6.1	x	x
Cc1cc(C)cc(N(CC(=O)NC2CCC(C)CC2)S(=O)(=O)c2ccc(C(C)(C)C)cc2)c1 (stereo unspecified)	x	-91.6	x	-20.3	x	x	x
COc1cccc(-c2cc3nc(C)c(C)c(N4CCN(Cc5ccco5)CC4)n3n2)c1	x	x	x	0.0	x	x	x
COc1cccc(CNC(=O)C2CCCN(c3ncccn3)C2)c1OC (stereo unspecified)	x	-9.6	x	9.0	x	x	x
CCOc1ccc(-c2cc(CCCC(=O)NCCCOC)no2)cc1	3.1	69.2*	4.1	59.2*	14.6	22.8*	3.3
c1ccc(-c2c[nH]c3ccc(OCc4ccc5ccccc5n4)c(-c4ccccc4)c23)cc1	x	10.4	x	5.8	x	x	x
Cc1[nH]nc2ncc(C(=O)c3ccccc3O)cc12	50.9	46.3	44.8	37.7*	18.4	14.9*	32.3
COc1cc([C@@H]2c3cc4c(cc3[C@H](O)[C@H]3COC(=O)[C@H]23)OCO4)cc(OC)c1OC	-7.4	14.3	27.0	-57.2	31.6	x	x
CN(C)S(=O)(=O)c1cccc(NC(=O)c2ccc(COc3ccccc3)cc2)c1	3.4	12.7	15.3	63.2*	18.7	2.4	51.9*
CCOc1ccc(NC(=O)NCCCn2c(C)nc3cc(C)c(C)cc32)cc1	-20.6	-8.8	15.8	11.4	17.9	x	x
CCCCCN1CCCCC(NC(=O)c2ccccc2OC)C1=O (stereo unspecified)	x	17.9	x	10.8	x	x	x
O=C(Nc1ccc2c(c1)OCCO2)C(c1cc2ccccc2o1)N1CCN(c2ccc(F)cc2)CC1 (stereo unspecified)	27.7	38.5	31.2	39.2*	35.0	-28.9	0.9
Cn1c(SCC2CCC2)nnc1-c1ccco1	x	-39.4	x	-40.4	x	x	x
C#CCN(C[C@@H]1[C@@H](OC(=O)Nc2cccs2)[C@@H](OC(=O)Nc2cccs2)Cn2c(=O)ccc(=O)n21)S(=O)(=O)c1ccc(C)cc1	14.2	52.0	25.4	75.7*	53.1	25.1*	42.6*
CCCC/C=C1/[C@H](c2ccccc2)N(C)C2=N[C@H](c3ccccc3)CC(=O)N21	x	x	x	30.0	x	x	x
Clc1ccc(CN2CCN(N=Cc3cccc(OCc4ccccc4)c3)CC2)cc1	x	-1.8	x	1.3	x	x	x
CC(C)C(=O)N1CCN(c2nc3ccc(Cl)cc3s2)CC1	-70.5	-24.1	-34.0	-4.5	-78.1	x	x
